Several values for one entry are separate records, joined by “and”; a condition that tells them apart may be missing. Equal entries are not always repeated. About 5,100 (1.5%) of roughly 340,000 compounds were called active.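 Rule for the calls: active = mean Tm shift, scaled 0 neutral to 100 positive control, at about 1.3% or above, every replicate too (limit read from the data); inconclusive = no clear call, values can overlap the other calls; inactive = the rest.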 Only a selection was taken, and actives are over-represented in it overall.

The target of the experiment is Fibroblast growth factor 22 (Homo sapiens) (UniProt Q9HCT0). In words: binders of human FGF22 protein, primary screen, FGF22 synaptogenesis inhibitor project, biophysical, thermal shift, single point (AID 651658). Particulars: recombinant FGF22 thermal shift, SYPRO orange fluorescence; at 9.99 µM; active compounds read high; percent of sucrose octasulfate shift, DMSO zero.
Fibroblast growth factor 22 (Homo sapiens), sequence (Q9HCT0 whole entry, looked up): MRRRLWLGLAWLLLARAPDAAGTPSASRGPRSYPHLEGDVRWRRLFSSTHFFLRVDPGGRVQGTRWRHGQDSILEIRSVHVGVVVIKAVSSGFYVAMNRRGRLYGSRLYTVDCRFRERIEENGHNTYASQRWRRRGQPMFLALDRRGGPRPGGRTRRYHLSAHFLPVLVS
On to `C/C(=N/OC(=O)c1ccc(Br)cc1)c1ccc(C)cc1`, for which the activity (Tm shift, normalised) was 0.152% (inactive).
With `CC(=O)Nc1ccc(-c2csc(NC(=O)Nc3ccccc3)n2)cc1` the figure was 44.8% (active); with `COc1ccccc1-c1cnc2c(c1)C(=O)N([C@@H](C)CO)C[C@@H](C)[C@@H](CN(C)C(=O)c1cccnc1)O2`, -0.285% (inactive); with `Cc1cc(C(=O)COC(=O)C2CC2)c(C)n1-c1ccc(F)cc1`, 0.711% (inactive).
The same measure for `CCN(c1ccccc1)S(=O)(=O)c1ccc(N)cc1`: -0.161% (inactive); for `C[C@H]1CN([C@@H](C)CO)C(=O)CCCn2nncc2CO[C@H]1CN(C)S(=O)(=O)c1ccccc1C#N`: -0.016% (inactive); for `C[C@@H]1CN([C@@H](C)CO)C(=O)Cc2cc(NC(=O)Cc3cn(C)c4ccccc34)ccc2O[C@H]1CN(C)Cc1ccc(C(=O)O)cc1`: 0.077% (inactive).
Turning to `C[C@@H](NC(=O)C[C@H]1C=C[C@H](NC(=O)C2CCOCC2)[C@H](CO)O1)c1ccccc1`, the activity (Tm shift, normalised) is -0.059% (inactive).
The same measure for `Cc1cccc(C)c1NC(=O)C1(N(C(=O)c2ccccn2)c2ccc(O)cc2)CCCCC1`: 43% (active).
Take `C[C@H](CO)N1C[C@H](C)[C@@H](CN(C)Cc2cccnc2)Oc2cc(C#CC3CC3)ccc2S1(=O)=O`: the activity (Tm shift, normalised) was -0.495% (inactive).
The same measure for `COC(=O)C[C@@H]1CC[C@@H]2[C@H](COc3ccc(NC(=O)c4cccc(F)c4)cc3C(=O)N2C)O1`: -0.235% (inactive); for `CC(=O)O[C@]1(C(C)=O)CC[C@H]2[C@@H]3C=C(C)C4=CC(=O)CC[C@]4(C)[C@H]3CC[C@@]21C`: -0.13% (inactive); for `O=C(COC(=O)c1ccc(O)cc1O)c1ccc2c(c1)OCCO2`: 0.444% (inactive).
On to `COc1ccc(OC)c(NC(=O)CSc2nc(-c3ccccc3)cc(=O)[nH]2)c1`, for which the activity (Tm shift, normalised) is -0.146% (inactive).
With `COC(=O)[C@@H]1[C@@H](CO)[C@@H]2Cn3c(ccc(-c4ccccc4)c3=O)[C@@H]2N1C(=O)C1CC1` the figure was -0.013% (inactive); with `O=C(c1cccnc1)N1CCCCN2[C@@H](CO)[C@H](c3ccc(C#Cc4ccccc4)cc3)[C@@H]2C1`, -0.469% (inactive).
For the compound `COc1ccc(NC(=O)Nc2ccc3c(c2)[C@H]2C[C@H](CC(=O)NC4CCCCC4)O[C@H](CO)[C@H]2O3)cc1`, the activity (Tm shift, normalised) is 0.101% (inactive).
Consider `COc1ccc2c3c(n(C)c2c1)[C@@H](CO)N(C(=O)Nc1ccccc1F)CC31CCN(C(=O)c2ccccc2F)CC1`, for which the activity (Tm shift, normalised) was -0.032% (inactive).
With `O=C(C1CC1)N1CCCCN2[C@H](C1)[C@@H](c1ccc(-c3cccc(F)c3)cc1)[C@@H]2CO` the figure was -0.119% (inactive); with `CN1C(=O)c2cc(NC(=O)c3cccc(F)c3)ccc2OC[C@@H]2O[C@@H](CC(=O)NCC3CCCCC3)CC[C@H]21`, -0.226% (inactive) and -0.131% (inactive); with `Cc1cc(C)cc(NC(=O)CCN2C(=O)c3ccccc3C2=O)c1`, 0.073% (inactive).
The same measure for `CC(C)c1cn([C@H]2C[C@@H]3O[C@H](CO)CC[C@@H]3O[C@@H]2CCc2ccc(C#CC3CCCCC3)cc2)nn1`: 0.095% (inactive); for `O=C(OCC(=O)N1CCN(C(=O)c2ccco2)CC1)c1ccc(Cl)c(Cl)c1`: -0.203% (inactive).
The same measure for `Cc1cc(C)n(-c2ccc3nncn3n2)n1`: 43.4% (active); for `COc1ccc(C(=O)COC(=O)c2c(C)noc2C)cc1Cl`: 44% (active); for `CCC(=O)N1[C@@H](CO)[C@@H](c2ccccc2)C12CN(C(=O)Cc1ccccc1)C2`: -0.201% (inactive).
Take `CC(C)NC(=O)N(C)C[C@@H]1OCCCC[C@@H](C)Oc2ccc(NC(=O)NC3CCCCC3)cc2C(=O)N([C@@H](C)CO)C[C@@H]1C`: the activity (Tm shift, normalised) was -0.284% (inactive).
Consider `N#C[C@@H]1[C@@H](c2ccccc2)[C@@H](CO)N1C(=O)Cc1ccccc1`, for which the activity (Tm shift, normalised) is -0.224% (inactive).
`Cc1cc(C)n(S(=O)(=O)c2cccc([N+](=O)[O-])c2)n1`: the activity (Tm shift, normalised) is -0.005% (inactive).
The same measure for `CC(C)Cn1c(N2CCN(C(=O)/C=C/c3ccccc3)CC2)nc2ccccc21`: -0.183% (inactive); for `CNC(=O)C[C@H]1CC[C@H]2[C@H](COc3ccc(NC(=O)c4cc(C)on4)cc3C(=O)N2C)O1`: -0.057% (inactive); for `CCN(C(=O)CSc1nc2ccccc2n1CC)C1CCS(=O)(=O)C1` (stereo unspecified): 0.234% (inactive).
With `CCCNC(=O)C[C@H]1CC[C@@H]2[C@H](COC[C@H](O)CN2S(=O)(=O)c2ccccc2F)O1` the figure was -0.049% (inactive).
With `CCCNS(=O)(=O)c1ccc(CCC(=O)N2CCCC2)cc1` the figure was 43% (active); with `O=C(C[C@H]1C[C@H]2c3cc(NC(=O)Nc4ccc(C(F)(F)F)cc4)ccc3O[C@H]2[C@@H](CO)O1)NCCc1ccccc1`, 0.15% (inactive); with `COc1ccc(NC(=O)Nc2ccc3c(c2)[C@@H]2C[C@H](CC(=O)N4CCCCC4)O[C@H](CO)[C@@H]2O3)cc1`, -0.385% (inactive).
On to `CCC(=O)N(C)C[C@@H]1Oc2ncc(C#CCc3ccccc3)cc2C(=O)N([C@H](C)CO)C[C@H]1C`, for which the activity (Tm shift, normalised) was -0.313% (inactive).
Regarding `COc1cccc(S(=O)(=O)N[C@@H]2C=C[C@H](CC(=O)NC3CCC3)O[C@H]2CO)c1`, the activity (Tm shift, normalised) was 0.557% (inactive).
With `O=C(NCC[C@@H]1CC[C@H](NC(=O)C2CC2)[C@H](CO)O1)c1cnccn1` the figure was 0.118% (inactive).
As for `CC(=O)NCCc1ccc(S(=O)(=O)Nc2ccc(C)c(S(=O)(=O)N3CCOCC3)c2)cc1`, the activity (Tm shift, normalised) was -0.312% (inactive).
With `N#Cc1cc([N+](=O)[O-])ccc1NC(=O)COC(=O)c1cnccn1` the figure was -0.067% (inactive); with `CC1(C)CC(=O)C(CC(=O)N2CCC(Cc3ccccc3)CC2)C(=O)C1`, 41.9% (inactive).
With `Cc1ccc(NC(=O)C(=O)NCc2ccc(/C=N/NC(=O)c3c(C)nc4cc(C)ccn34)o2)cc1` the figure was 2.68% (active).
For `O=C(Nc1ccc(F)cc1)C(=O)c1cn(CC(=O)N2CCOCC2)c2ccccc12`, the activity (Tm shift, normalised) was -0.305% (inactive).
With `COc1ccccc1C(=O)NNC(=O)c1ccc(NC(=O)c2ccccc2)cc1` the figure was 1.4% (active).
With `CC(C)NC(=O)N1C[C@@H]2[C@H](c3ccccc31)[C@H](CO)N2C(=O)c1ccccn1` the figure was 16.8% (active).
On to `CC1CCCN(CC(O)COCc2ccccc2)C1` (stereo unspecified), for which the activity (Tm shift, normalised) is 43.5% (active).
With `CCC(=O)Nc1ccc2c(c1)OC[C@H](C)N(C(=O)Cc1cccnc1)C[C@@H](C)[C@@H](OC)CN(C)C2=O`, the activity (Tm shift, normalised) is -0.218% (inactive).
With `Cc1cc(OCCCCOc2ccc(C#N)cc2)ccc1[N+](=O)[O-]`, the activity (Tm shift, normalised) is 0.385% (inactive).
The same measure for `CCCNC(=O)N1C[C@@H]2[C@H](c3ccccc31)[C@@H](CO)N2C(=O)NC(C)C`: -0.334% (inactive); for `O=C(C[C@H]1C[C@@H]2c3cc(NC(=O)c4cccnc4)ccc3O[C@@H]2[C@H](CO)O1)NCc1ccccn1`: -0.175% (inactive).
The same measure for `O=C(Nc1ccc(Cl)cc1)C1c2cccc[n+]2CC(=O)N1Cc1ccc2c(c1)OCO2` (stereo unspecified): -0.124% (inactive).
Take `Cn1cccc1/C=C1\SC(=O)N(CC(=O)Nc2ccc(F)cc2)C1=O`: the activity (Tm shift, normalised) was 43% (active).
Take `Cc1ccccc1OS(=O)(=O)c1cccc([N+](=O)[O-])c1`: the activity (Tm shift, normalised) was 43% (active).
Turning to `CCCN1C2CCCC1CC(NC(=O)c1cccc(OC)c1)C2` (stereo unspecified), the activity (Tm shift, normalised) is -0.224% (inactive).
The same measure for `C[C@@H]1CN([C@@H](C)CO)C(=O)c2cc(N(C)C)ccc2O[C@@H](C)CCCCO[C@H]1CN(C)C(=O)CCCN(C)C`: -1.35% (inactive); for `C[C@H](O)C#Cc1ccc2c(c1)O[C@H](CN(C)Cc1ccccn1)[C@H](C)CN([C@H](C)CO)S2(=O)=O`: -0.169% (inactive); for `O=C(NNC(=O)c1ccc(Cl)cc1Cl)c1cccs1`: 43.3% (active).
As to `CC(C)NC(=O)N1CC2(C1)[C@H](c1ccccc1)[C@H](CO)N2C(=O)C1CCOCC1`, the activity (Tm shift, normalised) was -0.068% (inactive).
Turning to `O=C(Oc1ccc(C(=S)N2CCOCC2)cc1)c1ccc(F)cc1`, the activity (Tm shift, normalised) was -0.154% (inactive).
For the compound `COc1cccc(/C=N/Nc2cc(C)nc(-c3ccccc3O)n2)c1O`, the activity (Tm shift, normalised) was 43% (active).
Turning to `CCC(=O)N1C[C@@H](C)[C@H](OC)CN(C)C(=O)c2ccc(NC(=O)NC(C)C)cc2OC[C@H]1C`, the activity (Tm shift, normalised) was -0.086% (inactive).
The same measure for `COc1ccccc1C1CCN(c2ccc([N+](=O)[O-])cn2)CC1`: 0.136% (inactive); for `CCc1ccccc1NC(=O)Cc1cn(C)c2ccccc12`: 43.6% (active); for `COc1ccc2c(c1)CCc1cn3ncc(C#N)c3nc1-2`: -0.072% (inactive).
For the compound `CC1CCN(S(=O)(=O)c2ccc3c(c2)n(C)c(=O)n3C)CC1`, the activity (Tm shift, normalised) was 0.113% (inactive).
In the case of `C[C@H]1CN([C@@H](C)CO)C(=O)Cc2cc(NS(=O)(=O)c3cn(C)cn3)ccc2O[C@@H]1CN(C)C(=O)Nc1ccc2c(c1)OCO2`, the activity (Tm shift, normalised) was -0.296% (inactive).
The same measure for `O=C(O)c1ccc(/C=N/NC(=S)NCc2ccccc2)cc1`: 0.16% (inactive); for `O=C(C[C@H]1C[C@H]2c3cc(NC(=O)C4CCOCC4)ccc3O[C@H]2[C@@H](CO)O1)NCCN1CCCCC1`: 0.018% (inactive); for `Cc1ccc(NC(=O)Nc2cccnc2)cc1`: 1.35% (active).
On to `Cc1cc(C)cc(NC(=O)C2CCCN(S(=O)(=O)c3ccc4[nH]c(=O)ccc4c3)C2)c1` (stereo unspecified), for which the activity (Tm shift, normalised) is -0.297% (inactive).
As for `O=C(Nc1nnc(-c2ccc(F)cc2)s1)c1c(F)cccc1Cl`, the activity (Tm shift, normalised) was 0.279% (inactive).
The same measure for `C[C@H](CO)N1C[C@H](C)[C@H](CN(C)Cc2ccc(C(=O)Nc3ccccc3N)cc2)Oc2c(NC(=O)Nc3ccccc3)cccc2C1=O`: -0.326% (inactive); for `O=C1C=CCCN1C(=O)/C=C/c1ccc(F)cc1`: 1.39% (active); for `Cc1ccc(NC(=O)Cn2c(C)csc2=O)cc1`: -0.213% (inactive).
On to `COc1cccc(NC(=O)N2C[C@@H](O)COC[C@@H]3O[C@@H](CC(=O)NC4CCC4)CC[C@H]32)c1`, for which the activity (Tm shift, normalised) was -0.083% (inactive).

These data come from PubChem BioAssay AID651658 (Broad Institute, 2012).
